Measurements published in PubChem BioAssay (NCI).
About 83,000 compounds went through this panel and 20% of them were active in at least one assay; those are over-represented in the sample as a whole.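 48-hour exposure, single concentration, 96-well plates; percent growth endpoint where 0 means no net growth. Active: below 10.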 Values without a mark were called inactive. Activity calls are given as the source filed them.

tested on: T-47D breast; experiment: NCI-60 one-dose screen, 48 h (100 = growth as untreated, 0 = no growth, -100 = all killed); details: 10 µM unless noted
Experimental: Growth inhibition of the T-47D human tumor cell line is measured as a screen for anti-cancer activity. Cells are grown in 96 well plates and exposed to the test compound for 48 hours. Compounds are tested at a single concentration, which is 10^-5 M for most compounds. The reported endpoint is percent growth (GI% or GIPRCNT), where numbers from 0 - 100% represent growth inhibition, and numbers from -100% - 0 represent cell death. For example, a value of 40 represents 60% growth inhibition. A value of 0 means no net growth occurred over the course of the experiment. A value of -40 indicates 40% of cells at the beginning of the experiment died by the end of the experiment. A value of -100 means all cells are dead at the end of the experiment.
NCI-60 Human Tumor Cell Lines Screen was performed using the standard one-dose NCI protocol, which is described in more detail at https://dtp.cancer.gov/discovery_development/nci-60/default.htm.
Compounds with GIPRCNT values below 10 were considered active. Activity score was based on GIPRCNT using the following formula: […]
Score is 0 for GIPRCNT values of 100 or above, 50 for GIPRCNT values of 0, and 100 for GIPRCNT values of -100.

SMILES	growth
CCN1C(=O)/C(=C/N2N=C(c3ccc(Cl)cc3)CC2c2ccc(OC)cc2)SC1=S (stereo not given)	70.1%
CC(=O)O[C@@H]1CC2C(C)(C)CCCC2(C)C2=C1C(=O)C(C(C)C)=CC2=O (stereo not given in full)	-7.86% (active)
COc1cccc(-c2cc(-c3cccs3)c(C#N)c(=O)[nH]2)c1	93.3%
CNC(=O)OC1C(O[C@H]2C[C@H]3[C@@H]4CC=C5C[C@@H](O)CC[C@]5(C)[C@H]4CC[C@]3(C)[C@H]2[C@H](C)C(=O)CCC(C)C)OCC(O)C1OC1OCC(O)C(O)C1OC(=O)c1ccc(OC)cc1 (stereo not given in full)	10.2%
COc1cc(OC)c2sc(-c3ccc(-n4cncc4-c4ccc(OC)c(N)c4)cc3)nc2c1	77.2%
CC(C)CCSc1nc(-c2ccc(F)cc2)c(C#N)c(N2CCN(C)CC2)n1	68.3%
Cc1c(C(N)=O)sc2ncn(CC(=O)NN=C3CCCCC3)c(=O)c12	103%
COc1cc2ncnc(Nc3ccc(S(=O)(=O)Nc4cc(C)on4)cc3)c2cc1OCCCN1CCN(c2ccc([N+](=O)[O-])cc2)CC1	102%
N=C(N)c1ccc(NCCNc2ccc(C(=N)N)cc2)cc1	137%
NNc1ccc(S(N)(=O)=O)cc1	89.4%
CC(C)CCSc1nc(-c2ccc(F)cc2)c(C#N)c(N2CCCCC2)n1	79%
Nc1ncnc2c1N=C(c1ccc3c(c1)OCO3)CC(c1ccc(Cl)cc1)N2 (stereo not given)	55.8%
O=C(NNC(=O)c1cccc(Cl)c1)c1ccccc1	103%
N/C(=C\C(=O)n1nc(-c2ccccc2)cc1N)c1ccccc1	47%
COc1cc(/C=C2\CN(C(=O)OC(C)(C)C)C/C(=C\c3ccc(O)c(OC)c3)C2=O)ccc1O	92.1%
Clc1ccc(-c2cnc3c(-c4ccnc(N5CCNCC5)c4)cnn3c2)cc1	-55.6% (active)
Cc1ccccc1Nc1n[nH]c(Cc2ccccc2)n1	101%
CCN(CC)CC(=O)Nc1c(C)cc(C(=O)NN)cc1C	90.8%
CC(=O)Nc1ccc(/C=N/N2CCCCCC2)cc1	100%
COc1cc([N+](=O)[O-])cc(OC)c1OC	112%

SMILES	growth
CC(=O)NC1C(O[C@H]2C[C@H]3[C@@H]4CC=C5C[C@@H](O)CC[C@]5(C)[C@H]4CC[C@]3(C)[C@H]2[C@H](C)C(=O)CCC(C)C)OCC(O)C1O (stereo not given in full)	45.4%
COC(=O)c1ccc2c(c1)nc(-c1ccc(Cl)cc1)n2-c1cc(C(C)(C)C)[nH]n1	76.9%
C=C(C)[C@@H]1CC[C@]2(C(=O)NS(=O)(=O)c3ccccc3)CC[C@]3(C)[C@H](CC[C@@H]4[C@@]5(C)CC[C@H](OC(=O)NS(=O)(=O)c6ccccc6)C(C)(C)[C@@H]5CC[C@]43C)[C@@H]12	1.6% (active)
Cc1cc(-c2ccc(N=Nc3c(S(=O)(=O)O)cc4cc(S(=O)(=O)O)cc(O)c4c3O)c(C)c2)ccc1N=Nc1c(S(=O)(=O)O)cc2cc(S(=O)(=O)O)cc(O)c2c1O	92.2%
CCCCCCCCCCCCNC(=O)N[C@H](C(=O)N[C@H]1/C=C/OCCNC(=O)/C=C/[C@H](C(C)C)NC1=O)C(C)C	47.6%
COc1ccc(Nc2nc(N)nc3c(=O)[nH]ccc23)cc1	96.6%
COc1ccc2c(c1)N(Cc1ccc(Cl)cc1)CCC2N1CCCC1=O (stereo not given)	31.5%
Cc1c(C(=O)Nc2ccccc2F)sc2c(=O)[nH]cnc12	90%
COc1cccc(C2C(C#N)=C(N)Oc3cc4c(cc32)OCO4)c1 (stereo not given)	59.9%
C#CCNc1nc(NCCNC(=O)CCl)nc(N(C)CCCCc2ccccc2)n1	93%
CCn1c(=O)c(C(=O)NCCCO)c(O)c2ccccc21	106%
OCCN(CCO)c1ccc2ccccc2c1	96.6%
ClC1(Cl)C2CCCCCCC21 (stereo not given)	108%
CCN(CC)Cc1cc(Nc2ccnc3ccc(OC)cc23)ccc1O	-43.9% (active)
CCOCCNc1ccc(S(=O)(=O)c2ccc(N)cc2)cc1N	99.8%
CCN(CC)CCCC(C)Nc1ccnc2ccc(Oc3ccccc3)cc12 (stereo not given)	70.7%
CC(C)(c1ccccc1)c1cc(O)c(C(C)(C)c2ccccc2)cc1O	-0.998% (active)
CC(C)(C)c1nn(-c2ccccc2)c2c1C(=O)CSC(c1ccccc1Cl)N2 (stereo not given)	29.3%
COc1cnc2c(c1)C(=O)c1c-2n(CCCN2CCCC2)c(=O)c2cc(Cl)ccc12	29.3%
Cn1cnc([N+](=O)[O-])c1S(=O)(=O)Oc1cccc2ccccc12	-30.9% (active)
